Where a name gives a salt, the structure may show the parent alone.
Key:
Test in all cases: Euclidean distance of Cell Painting phenotypic profile (signed KS, 77 features) to DMSO centroid (dimensionless distance); 5 or 10 uM (library dependent); higher = stronger phenotypic change vs DMSO (phenoactivity)
Details in all cases: 48 h
786-O = test system: 786-O
How it was run: (§1)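 Stained cells were imaged confocally at 20X with 9 fields per well, after 48 h of exposure to library compounds at 10 or 5 uM (set by library; 0.1% DMSO final). The cells were five cancer lines and a healthy fibroblast line. From the images, Harmony extracted 77 features, each expressed as a signed Kolmogorov-Smirnov statistic relative to same-plate vehicle wells. Phenoactivity is measured as Euclidean distance to the median vehicle profile, using plate-position-corrected, correlation-weighted profiles averaged across replicates at the top dose.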

A549 = test system: A549
How it was run: as §1

DU145 = test system: DU145
How it was run: as §1

FB = test system: FB
How it was run: as §1

HEPG2 = test system: HEPG2
How it was run: as §1

OVCAR4 = test system: OVCAR4
How it was run: as §1

Row | SMILES | Euclidean distance (786-O) | Euclidean distance (A549) | Euclidean distance (DU145) | Euclidean distance (FB) | Euclidean distance (HEPG2) | Euclidean distance (OVCAR4)
1 | COC(=O)Nc1nc2cc(C(=O)c3cccs3)ccc2[nH]1 [Nocodazole] | 2.96 | 2.51 | 3.43 | 2.56 | 2.58 | 3.08
2 | CN(CCCCCCCCCCN(C)C(=O)Oc1cccc([N+](C)(C)C)c1)C(=O)Oc1cccc([N+](C)(C)C)c1 [Demecarium Bromide] | 0.786 | 0.898 | 0.6 | 1.07 | 1.17 | 1.24
3 | C#CCN(C)Cc1ccccc1 [Pargyline hydrochloride] | 1.39 | 0.874 | 1.18 | 1.16 | 0.696 | 1.43
4 | Cc1c(N)c(=O)n(-c2ccccc2)n1C [4-Aminoantipyrine] | 1.29 | 0.968 | 1.5 | 0.907 | 0.845 | 1.32
5 | CCc1cnn2c(NCc3ccc[n+]([O-])c3)cc(N3CCCC[C@H]3CCO)nc12 | 3.35 | 2.78 | 3.2 | 3.11 | 2.64 | 3.58
6 | CC(C)(C)c1ccc(C(O)CCCN2CCC(C(O)(c3ccccc3)c3ccccc3)CC2)cc1 (centres undefined) [Terfenadine] | 1.05 | 4.51 | 1.53 | 1.18 | 1.05 | 1.52
7 | Cc1cc2ncc(C(=O)NCC(C)(C)NCC(=O)N3CCC[C@H]3C#N)cn2n1 [Anagliptin] | 1.08 | 1.14 | 1.17 | 1.29 | 0.393 | 1.17
8 | CCS(=O)(=O)N1CC(CC#N)(n2cc(-c3ncnc4[nH]ccc34)cn2)C1 | 1.86 | 0.875 | 1.45 | 1.57 | 0.589 | 0.899
9 | Nc1c(CC(=O)O)cccc1C(=O)c1ccccc1 [Amfenac Sodium Monohydrate] | 1.3 | 0.843 | 0.909 | 1.46 | 0.424 | 1.11
10 | CCC[C@@H]1C[C@@H](C(=O)N[C@@H]([C@H]2O[C@H](SC)[C@H](O)[C@@H](O)[C@H]2O)[C@H](C)Cl)N(C)C1 [Clindamycin HCl] | 1.06 | 0.576 | 0.99 | 0.761 | 0.82 | 0.755
11 | O=C(Nc1cccc2c(=O)cc(-c3nnn[nH]3)oc12)c1ccc(OCCCCc2ccccc2)cc1 [Pranlukast] | 0.942 | 1.36 | 0.906 | 0.842 | 1.13 | 0.86
12 | CC(C)CN(C[C@@H](O)[C@H](Cc1ccccc1)NC(=O)O[C@H]1CCOC1)S(=O)(=O)c1ccc(N)cc1 [Amprenavir] | 1.35 | 1.29 | 1.22 | 1.22 | 1.26 | 1.6
13 | O=C1Nc2ccccc2C1=O [Isatin] | 0.739 | 1.21 | 1.26 | 1.29 | 1.03 | 1.39
14 | CC(C)(C)c1cc(C(C)(C)C)c(NC(=O)c2c[nH]c3ccccc3c2=O)cc1O [Ivacaftor (VX-770)] | 2.11 | 2.23 | 1.21 | 0.989 | 1.96 | 1.56
15 | COc1ccc(-c2nc(N3CCOCC3)c3sc(CN(C)c4ncc(C(=O)NO)cn4)cc3n2)cn1 | 3.46 | 4.27 | 4.25 | 3.52 | 4.2 | 3.25
16 | CCC(=O)Nc1cccc(Oc2nc(Nc3ccc(N4CCN(C)CC4)cc3OC)ncc2Cl)c1 | 1.62 | 1.63 | 0.903 | 1.15 | 1.61 | 1.26
17 | Nc1cc(C(Cl)=C(Cl)Cl)c(S(N)(=O)=O)cc1S(N)(=O)=O [Clorsulon] | 1.15 | 0.636 | 0.797 | 0.676 | 0.743 | 1.18
18 | CN(C)c1nc(N(C)C)nc(N(C)C)n1 [Altretamine] | 1.11 | 0.902 | 0.807 | 1.32 | 0.597 | 0.929
19 | O[C@@H](COc1cccc2ncccc12)CN1CCN(C2c3ccccc3[C@@H]3[C@H](c4ccccc42)C3(F)F)CC1 (some centres undefined) | 1.12 | 1.33 | 0.754 | 0.764 | 0.675 | 1.43
20 | Cc1cc(=O)n(-c2ccccc2)n1C [Antipyrine] | 1.52 | 0.45 | 1.03 | 1.42 | 0.888 | 0.707
21 | CC/C=C(\C(=O)N[C@@H]1C(=O)N2C(C(=O)OCOC(=O)C(C)(C)C)=C(COC(N)=O)CS[C@H]12)c1csc(N)n1 [Cefcapene Pivoxil Hydrochloride] | 1.24 | 0.833 | 2.69 | 0.746 | 0.54 | 0.898
22 | O=c1c2ccccc2oc2ccccc12 [Xanthone] | 1 | 1.28 | 1.24 | 1.02 | 0.607 | 1.14
23 | O=C(O)c1ccccn1 [Picolinic acid (PCL 016)] | 0.642 | 0.409 | 2.15 | 0.847 | 0.761 | 0.799
24 | Cc1ncc([N+](=O)[O-])n1CCO [Metronidazole] | 0.797 | 0.775 | 0.948 | 1.08 | 0.943 | 1.6
25 | CC(C)(C)C(=O)OCOC(=O)[C@@H]1N2C(=O)[C@@H](/N=C/N3CCCCCC3)[C@H]2SC1(C)C [Pivmecillinam hydrochloride] | 1.23 | 1.69 | 0.728 | 0.994 | 0.59 | 1.14

Row | SMILES | Euclidean distance (786-O) | Euclidean distance (A549) | Euclidean distance (DU145) | Euclidean distance (FB) | Euclidean distance (HEPG2) | Euclidean distance (OVCAR4)
26 | CCOc1cc2ncc(C#N)c(Nc3ccc(F)c(Cl)c3)c2cc1NC(=O)/C=C/CN(C)C [Pelitinib (EKB-569)] | 2.29 | 3.19 | 4.45 | 4.45 | 2.63 | 2.82
27 | CCCCOc1ccc(C(=O)CCN2CCCCC2)cc1 [Dyclonine HCl] | 1.45 | 0.937 | 1.42 | 0.997 | 1.96 | 0.828
28 | CCc1c2c(nc3ccc(OC(=O)N4CCC(N5CCCCC5)CC4)cc13)-c1cc3c(c(=O)n1C2)COC(=O)[C@]3(O)CC [Irinotecan HCl Trihydrate] | 3.01 | 3.5 | 4.47 | 4.08 | 3.19 | 3.1
29 | O=c1ncccn1[C@@H]1O[C@H](CO)[C@@H](O)[C@H]1O [Zebularine] | 1.2 | 1 | 0.895 | 0.816 | 0.887 | 0.492
30 | CC(C)(O)c1cc(Nc2cc(Oc3cn(C4CC4)nc3C3CCOCC3)ccn2)ccn1 | 0.999 | 0.879 | 1.32 | 1.38 | 1.09 | 1.36
31 | CCCCC/C=C\C/C=C\CCCCCCCC(=O)O [Linoleic acid] | 0.927 | 1.38 | 1.02 | 1.3 | 0.86 | 1.11
32 | O=C(Nc1cccnn1)N1CCC(=Cc2cccc(Oc3ccc(C(F)(F)F)cn3)c2)CC1 | 1.52 | 1.02 | 1.2 | 0.799 | 1.66 | 1.21
33 | N=C(N)NC(=N)NCCc1ccccc1 [Phenformin HCl] | 1.03 | 1.71 | 1.14 | 1.15 | 1.56 | 0.844
34 | CC1CCc2c(N3CCC(O)CC3)c(F)cc3c(=O)c(C(=O)O)cn1c23 (centres undefined) [Nadifloxacin] | 1.05 | 0.818 | 0.896 | 1.14 | 0.855 | 0.748
35 | CC(C)C(=O)OCC(=O)[C@@]12O[C@H](C3CCCCC3)O[C@@H]1C[C@H]1[C@@H]3CCC4=CC(=O)C=C[C@]4(C)[C@H]3[C@@H](O)C[C@@]12C [Ciclesonide] | 1.71 | 2.49 | 2.88 | 2.36 | 2.25 | 2.09
36 | CC(=O)OCC(=O)[C@@]12N=C(C)O[C@@H]1C[C@H]1[C@@H]3CCC4=CC(=O)C=C[C@]4(C)[C@H]3[C@@H](O)C[C@@]12C [Deflazacort] | 1.27 | 1.84 | 2.48 | 2.04 | 1.58 | 1.7
37 | CN1CCC(OC(c2ccccc2)c2ccccc2)CC1 [Diphenylpyraline hydrochloride] | 0.93 | 0.611 | 2.19 | 1.17 | 0.532 | 0.876
38 | N=C(N)Nc1ccc(C(=O)Oc2ccc3cc(C(=N)N)ccc3c2)cc1 [Nafamostat Mesylate] | 1.58 | 1.62 | 1.06 | 1.02 | 0.93 | 1.24
39 | Cn1nnc(-c2ccc(-c3ccc(N4C[C@H](CO)OC4=O)cc3F)cn2)n1 [Tedizolid] | 1.38 | 1.13 | 0.583 | 0.908 | 1 | 1.01
40 | O=C(O[C@@H]1Cc2c(O)cc(O)cc2O[C@@H]1c1cc(O)c(O)c(O)c1)c1cc(O)c(O)c(O)c1 [(-)-Epigallocatechin Gallate] | 0.998 | 0.875 | 1.33 | 1.39 | 1.17 | 0.757
41 | O=C(Nc1cccc(Cl)c1)c1ccccn1 | 1.22 | 0.467 | 0.841 | 0.785 | 0.522 | 0.899
42 | COC(=O)Nc1nc2cc(C(=O)c3ccc(F)cc3)ccc2[nH]1 [Flubendazole] | 2.74 | 2.91 | 3.24 | 2.46 | 2.16 | 3.1
43 | COc1cc(O)c2c(c1)oc(=O)c1c3cc(O)c(O)cc3oc21 [Wedelolactone] | 1.08 | 1.94 | 1.02 | 2.37 | 2.5 | 2.37
44 | CCCCC[C@H](O)/C=C/[C@H]1[C@H](O)CC(=O)[C@@H]1CCCCCCC(=O)O [Alprostadil] | 1.36 | 0.929 | 0.936 | 1.16 | 0.927 | 1.2
45 | Cc1nc(Nc2ccc(F)cc2)nc(N2CCc3ccccc3C2C)c1C (centres undefined) [Revaprazan Hydrochloride] | 1.38 | 1.19 | 1.06 | 1.28 | 1.21 | 1.13
46 | CC(C)NCC(O)c1ccc(NS(C)(=O)=O)cc1 (centres undefined) [Sotalol] | 1.21 | 0.865 | 0.768 | 0.911 | 0.602 | 1.02
47 | CCCCS(=O)(=O)N[C@@H](Cc1ccc(OCCCCC2CCNCC2)cc1)C(=O)O [Tirofiban Hydrochloride] | 1 | 1.07 | 1.77 | 1.22 | 0.871 | 1.39
48 | Nc1nccc(Oc2ccc(NC(=O)c3c[nH]cc(-c4ccc(F)cc4)c3=O)cc2F)c1Cl | 1.57 | 1.17 | 1.56 | 1.94 | 1.17 | 1.62
49 | CCn1c(=O)c2c(nc(/C=C/c3ccc(OC)c(OC)c3)n2C)n(CC)c1=O [Istradefylline] | 1.47 | 1.5 | 0.734 | 1.18 | 0.77 | 1.44

— the supplement of paper PMC10127200
